Screening data: PubChem BioAssay, National Center for Advancing Translational Sciences (NCATS)
The list is not random: actives were taken first. Their share in the collection is about 11%.
JMJD2A Tudor inh – inhibitors of human JMJD2A Tudor domain; O75164; AID 504339; Potency, µM (top dose mostly 114 µM), usual class: inhibitors; actives 4.4% (n = 390,000); AlphaScreen JMJD2A-Tudor / H3K4me3 peptide binding; note: nearly all actives have a fitted effect of over 50% in size
G9a block – G9a (human) methyltransferase inhibition; Q96KQ7; G9a H3K9 monomethylation, AlphaScreen, 2 h; Potency, µM (titrated, usually from 102 µM), usual class: inhibitors; actives 8.8% (n = 350,000); AID 504332; note: nearly all actives have a fitted effect of over 75% in size
Target sequence (Q96KQ7 913-1193 limits assumed): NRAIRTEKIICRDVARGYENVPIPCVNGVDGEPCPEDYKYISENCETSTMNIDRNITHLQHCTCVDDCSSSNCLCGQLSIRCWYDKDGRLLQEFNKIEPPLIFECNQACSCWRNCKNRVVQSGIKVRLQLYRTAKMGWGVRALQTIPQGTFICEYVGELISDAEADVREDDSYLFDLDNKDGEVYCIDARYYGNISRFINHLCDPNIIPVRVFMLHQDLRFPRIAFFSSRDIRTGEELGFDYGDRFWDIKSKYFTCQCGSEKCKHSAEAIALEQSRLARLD
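Signal arises when biotinylated H3K9 peptide, once monomethylated, bridges streptavidin donor and antibody-captured acceptor beads. Enzyme at 20 nM was preincubated 15 min with test compounds; peptide 500 nM and SAM 20 uM then reacted for 2 h.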
HP1b chromo inh – inhibitors of HP1-beta chromodomain binding to methylated histone tails. P83916. AlphaScreen HP1-beta / biotin-H3K9me3 peptide binding. Potency, µM (doses to about 114 µM), most hits filed as inhibitors. actives 0.56% (n = 390,000). AID 540317; note: nearly all actives have a fitted effect of over 70% in size
Target sequence (P83916 whole entry, looked up): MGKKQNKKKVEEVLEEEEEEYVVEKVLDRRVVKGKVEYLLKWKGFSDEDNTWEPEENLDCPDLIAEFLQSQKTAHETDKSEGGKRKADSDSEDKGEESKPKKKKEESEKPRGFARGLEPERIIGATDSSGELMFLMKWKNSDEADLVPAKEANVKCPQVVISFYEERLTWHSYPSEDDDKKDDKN
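Compound inhibition of the preformed complex between 50 nM HP1-beta and 50 nM biotinylated H3K9me3 peptide was read by AlphaScreen. Buffer was PBS pH 7.4 with 0.01% Tween-20. Incubations ran 30 min at room temperature, with 10 ug/mL donor/acceptor beads.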
L3MBTL1 inh – blocks human L3MBTL1 | Q9Y468 | AlphaScreen L3MBTL1–H3K9me1 peptide binding | Potency, µM (series often up to 57.1 µM), hits mostly inhibitors | actives 0.66% (n = 230,000) | AID 485360; note: nearly all actives have a fitted effect of over 60% in size
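First, the protein-peptide complex forms for 30 min at room temperature (L3MBTL1 50 nM, biotinylated H3K9me1 peptide 75 nM). Next, compounds are pin-transferred and incubated 30 min. Finally, AlphaScreen beads are added and read after 30 min.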
BAZ2B inh – inhibitors of human BAZ2B bromodomain. Q9UIF8. AlphaScreen BAZ2B-H3K14Ac peptide displacement. Potency, µM (titrated, usually from 114 µM), usual class: inhibitors. actives 4.4% (n = 360,000); note: nearly all actives have a fitted effect of over 60% in size
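Complex of BAZ2B and biotin-H3K14Ac (50 nM apiece) forms over 30 min at RT, then faces library compounds up to 110 uM for another 30 min; AlphaScreen beads added, 20 min dark incubation, luminescence read.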
Numbers stand for hits; n = inactive; u = inconclusive; x = not tested or not shown; ! = a repeat was not active; [ ] = remark or other dose. Calls come from the whole dose curve; as a rule, active = well fitted inhibition curve with a large enough effect; inconclusive = small, poorly fitted or top-dose-only effect; inactive = no such curve, though single readings can be large or run the other way.

SMILES | JMJD2A Tudor inh | G9a block | HP1b chromo inh | L3MBTL1 inh | BAZ2B inh
COc1ccc(CCNC(=S)Nc2ccc(OC)cc2)cc1 | n | n | n | n | n
Cc1ccc(C(=O)Nc2nnc(S(=O)(=O)N3CCCCCC3)s2)cc1 | 25µM! | 7.9µM | u | n | 10µM!
Cc1ccc(OCC(=O)OCc2cc(=O)n3ccsc3n2)cc1C | n | n | n | x | n
COc1cccc(-c2cn(-c3cccc(C(F)(F)F)c3)c(=S)[nH]2)c1 | n | n[0.501 µM] | n | x | n
CCOc1ccc(NC(=O)c2cnn3c2NC(C)=C(C(=O)Nc2ccc(Cl)cc2)C3c2ccc(OC)c(OC)c2)cc1 (stereo unspecified) | n | n | n | x | n
C/C(=N\NC(=O)c1cc(-c2cccs2)nc2ccccc12)c1ccccn1 | 28.2µM | n | n | 28.2µM | 5.62µM
Cc1cc2nc3ccc(=[N+](C)C)cc-3sc2cc1N | u | x | n | n | 35µM
NS(=O)(=O)c1ccc(N/N=C/c2cn(-c3ccccc3)nc2-c2cccs2)cc1 | u | 10µM | n | n | n
Cc1ccc(C(=O)NCCCn2ccnc2)cn1 | n | n | n | x | 50µM
CN(C)c1nc(N)ncc1-c1ccc(Oc2ccccc2)cc1 | n | n | n | x | n
Cc1ccc2[nH]c3c(c2c1)CN(C(=O)CN1CCCc2ccccc21)CC3 | 28µM | 3.2µM | u | n | n
Cc1ccc2nc(-c3cccs3)c(Nc3ccc4c(c3)OCCO4)n2c1 | n | u | n | x | n
CN(C)C(=O)c1ccc(NC(=O)c2cc(-c3ccco3)nc3ccccc23)cc1 | 39.8µM | n | u | x | n
COc1ccc(CN2CCN(Cc3ccco3)CC2)cc1 | 4µM | u | 20µM | x | 20µM
O=C(/C=C/c1ccc(F)cc1)NC(=S)N1CCCCC1c1cccnc1 (stereo unspecified) | u | u | n | x | n
O=C(CN(Cc1ccccc1)C1=NCCS1)c1ccccc1 | n | 50µM | n | n | n
COC(=O)c1c(C(=O)OC)c2cccc3cc(-c4ccccc4)c4ccc1c4n32 | 8.91µM | u | u | x | 2.51µM
CC(C)(C)c1ccccc1OCCOCCN1CCCCCC1 | n | n | n | n[11.4 µM] | n
Clc1ccc2c(c1)C(N1CCNCC1)Cc1ccccc1S2 (stereo unspecified) | u | u | n | n | n
COc1ccc(OC)c(C2C(C(=O)N3CCCCC3)=C(C)Nc3nc4ccccc4n32)c1 (stereo unspecified) | n | n | n | x | n
CCC(CC)NCC(O)COc1ccc(Br)cc1 (stereo unspecified) | 1µM | n | u | x | 28.2µM
O=C(CN1C(=O)C2CC=CCC2C1=O)Nc1ccc(S(=O)(=O)Nc2nccs2)cc1 (stereo unspecified) | n | u | n | x | n
O=C1C(=Cc2ccco2)CCCC1=Cc1ccco1 | 56µM | x | u | x | x
O=C(Nc1ccc(S(=O)(=O)N2CCOCC2)cc1)c1ccc(S(=O)(=O)N2CCOCC2)cc1 | n | u | n | x | n
CC1CN(Cc2cnc(Cl)s2)CC(C)O1 (stereo unspecified) | n | u | n | n[11.4 µM] | n
SMILES | JMJD2A Tudor inh | G9a block | HP1b chromo inh | L3MBTL1 inh | BAZ2B inh
CCn1c(Sc2ccc([N+](=O)[O-])cn2)nnc1-c1ccco1 | 25µM | n[0.501 µM] | n | n | n
CS(=O)(=O)c1ccccc1-c1nnc(NC(=O)c2ccc3ncsc3c2)o1 | 56µM | n[2.33 µM] | n | n | 50µM
Cc1ccc2cccc(NC(=O)c3cccc4c(Cl)cccc34)c2n1 | n | n | n | x | n
NC(=O)N/N=C/c1cn(-c2ccccc2)nc1-c1cccs1 | n | n | n | n | n
O=C1NC(c2ccccc2)C(C(=O)c2cccs2)=C1O (stereo unspecified) | 25µM | u | n | x | n
COc1ccccc1C(=O)NCc1ccco1 | n | x | n | n | n
O=C(NCc1ccccc1Cl)c1ccc2c(c1)N(Cc1ccccc1)C(=O)c1ccccc1S2 | n | n | n | x | n
COCCCNC(=O)CCCOc1ccccc1 | n | n | n | n | u
O=C(Nc1nnc(-c2ccncc2)o1)c1cccc(N2C(=O)CCC2=O)c1 | 6.3µM | u | n | x | x
O=[N+]([O-])c1cccc(N/N=C/c2cc([N+](=O)[O-])ccc2O)c1 | n | n | n | n | n
O=C(C(Cl)Cl)N1CCN(Cc2ccccc2)CC1 | n | n | n | n | n
Cc1cc(C)c2c(CC(=O)N(Cc3ccc(N(C)C)cc3)Cc3ccco3)coc2c1 | 12.6µM | 11.2µM | u | x | 10µM
COc1cc2[nH]c(=O)n(CCCC(=O)NCc3ccc(Cl)cc3)c(=O)c2cc1OC | n | n | n | x | n
Cc1occc1C(=O)Nc1ccc(S(=O)(=O)N2CCN(C)CC2)cc1 | n | 56µM | n | n | n
COc1ccc(-c2nn3c(-c4cc(-c5ccccc5)n[nH]4)nnc3s2)cc1 | n | x | n | x | x
CC(C)(C)c1ccc(OCCNC(=O)c2ncn[nH]2)cc1 | n | n | n | x | 11µM
CCN(CC)c1ccc(/C=N/Nc2nc3ccccc3[nH]2)cc1 | 56µM | u | u | u | 10µM
COc1ccccc1C(=O)c1c(N)c(-c2nc(-c3ccccc3)cs2)c2ccccn12 | n | n | n | x | n
CCOC(=O)c1[nH]c2ccccc2c1NC(=O)CN(C)C | n | u | n | n | n
CCc1nnc(NS(=O)(=O)c2ccc(NC(=S)NC(=O)/C=C/c3ccc(OC)cc3)cc2)s1 | 32µM | 50µM | u | n | u
Cc1ccccc1NC(=S)N/N=C/C(C)c1ccccc1 (stereo unspecified) | u | 22.4µM | n | n | n
O=c1/c(=C/c2ccc(O)c([N+](=O)[O-])c2)sc2nc3ccccc3n12 | 45µM | u | u | n | u
CCCOc1ccc(C2/C(=C(/O)c3ccc(F)cc3)C(=O)C(=O)N2CCCN(C)C)cc1 (stereo unspecified) | n | 39.8µM | n | n | n
O=[N+]([O-])c1ccc(NNC(=S)Nc2ccc(F)cc2)cc1 | 50µM | u | u | n | 45µM
CC(/C=N/n1c(-c2ccccc2)n[nH]c1=S)=C\c1ccco1 | 50µM | 2.2µM | n | n | 50µM
Cc1ccc(NC(=O)Cn2c(CCC(=O)O)ccc2-c2ccc(Cl)cc2)cc1 | n | u | n | x | u
COc1ccc(C2/C=C\CN(C(=O)c3ccccc3)C(C)C(=O)N2Cc2ccc(F)cc2)cc1 (stereo unspecified) | n | x | n | x | x
O=C(NN1C(=O)/C(=C/C=C/c2ccco2)SC1=S)c1ccccc1O | 8.9µM | x | 13µM | 1.3µM | 13µM
